The target of experiment [1] is Neuropeptide Y receptor type 2 (Homo sapiens) (UniProt P49146). Description: human Y2 receptor positive modulation or activation – cell-based, confirmation (AID 1539; in the data active means activation above about 33%). The conditions noted are these: cell-based NPY-Y2 potentiator/agonist assay; at 3.6 µM; active compounds read high.
The target in experiment [2] is Neuropeptide Y receptor type 1 (Homo sapiens) (UniProt P25929). Description: human Y1 receptor positive modulation or activation – cell-based, fluorescence, counter-screen for NPY-Y2 potentiator project (AID 1651; in the data active means activation above about 45%;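 further: cells stimulated with submaximal NPY then isoproterenol with phosphodiesterase inhibitor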). The conditions noted are these: Y1 HEK293-CNG cells, membrane potential fluorescence; at 3.6 µM; active compounds read high.
Neuropeptide Y receptor type 1 (Homo sapiens), sequence (P25929 whole entry, looked up): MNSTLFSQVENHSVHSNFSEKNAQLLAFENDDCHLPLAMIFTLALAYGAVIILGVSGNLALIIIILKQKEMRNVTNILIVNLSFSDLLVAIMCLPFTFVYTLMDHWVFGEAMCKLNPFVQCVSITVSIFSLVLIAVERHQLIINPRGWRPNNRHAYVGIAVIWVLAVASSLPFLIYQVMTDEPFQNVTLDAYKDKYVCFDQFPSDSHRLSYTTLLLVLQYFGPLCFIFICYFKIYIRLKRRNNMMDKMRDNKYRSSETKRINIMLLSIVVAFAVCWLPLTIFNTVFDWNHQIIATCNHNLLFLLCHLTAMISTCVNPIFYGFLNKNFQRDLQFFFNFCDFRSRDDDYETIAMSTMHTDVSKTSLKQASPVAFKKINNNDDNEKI
Experiment [3] shares this target. Put plainly: human Y1 receptor agonism, CNGC membrane potential – cell-based, fluorescence, selectivity assay for NPY-Y2 potentiator project (AID 1702;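 active means activation above the mean of DMSO-only control wells plus 3 SD, cut at about 18% in these data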;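 further: cells stimulated with 1 µM isoproterenol plus the PDE inhibitor Ro 20-1724; 0% = isoproterenol with DMSO and no NPY and 100% = 40 nM NPY; Y1 agonists lower the membrane potential dye signal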). The conditions noted are these: HEK293 Y1-CNGC, at 3.6 µM, active compounds read high.
Experiment [4] can be described thus: blockers of isoproterenol-driven CNG channel signal – cell-based, HEK293-CNG parental, membrane potential fluorescence, counter-screen for NPY-Y2 potentiator project (AID 1703;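 active means inhibition above the control-well mean plus 3 SD of those wells, cut at about 22% in these data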;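 further: 0% = DMSO with isoproterenol and 100% = DMSO without isoproterenol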). The conditions noted are these: isoproterenol cAMP, at 3.6 µM, active compounds read high. Background: A counterscreen serves to expose hits that act by an unwanted route or on another target.

The target of experiment [5] is Neuropeptide Y receptor type 2 (Homo sapiens) (UniProt P49146). Put plainly: agonism at human Y2 receptor without NPY – cell-based, fluorescence, counter-screen for NPY-Y2 potentiator project (AID 1710;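 active means activation above the mean of solvent-only control wells plus 3 SD, cut at about 10% in these data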;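 further: cells stimulated by isoproterenol with no NPY added so direct agonism is tested; 0% = DMSO with isoproterenol alone and 100% = NPY at EC100 plus isoproterenol; agonism lowers probe fluorescence through less cAMP and CNG channel opening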). The conditions noted are these: HEK293 Y2/CNGC cells, membrane potential fluorescence, agonist mode; at 3.6 µM; active compounds read high.
Experiment [6] can be described thus: suppression of KLF5 promoter-driven luciferase – DLD-1 cells, luminescence, confirmation (AID 1834;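 active means inhibition above a set limit taken from the earlier primary screen, cut at about 63% in these data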;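 further: 0% = DMSO wells and 100% = LY294002 at 200 µM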). The conditions noted are these: DLD-1 KLF5 promoter firefly luciferase reporter, at 4 µM, active compounds read high. (A reporter such as luciferase makes a cellular process visible.)
Experiment [7] is described as follows: IEC-6 intestinal cell killing – luminescence, triplicate, cytotoxicity control for KLF5 inhibitor project (AID 1905).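 Further: cells exposed to compounds for 48 hours before viability read.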 The settings on record: IEC-6 rat intestinal cells, viability luminescence; at 4 µM; active compounds read high.
For experiment [8], the target named is Photoreceptor-specific nuclear receptor (Homo sapiens) (UniProt Q9Y5X4). Put plainly: retest of NR2E3-NCOR disrupting agonists – cell-based, luminescence, CHO-S two-hybrid, confirmation (AID 624378;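 active means average inhibition above a cutoff equal to the mean inhibition of all tested compounds plus one SD, cut at about 70% in these data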;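 further: 0% = DMSO in NR2E3 cells and 100% = DMSO in cells lacking NR2E3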). The settings on record: CHO-S mammalian two-hybrid NR2E3-NCOR, luciferase luminescence; at 3.98 µM; active compounds read high.
Photoreceptor-specific nuclear receptor (Homo sapiens), sequence (Q9Y5X4 whole entry, looked up): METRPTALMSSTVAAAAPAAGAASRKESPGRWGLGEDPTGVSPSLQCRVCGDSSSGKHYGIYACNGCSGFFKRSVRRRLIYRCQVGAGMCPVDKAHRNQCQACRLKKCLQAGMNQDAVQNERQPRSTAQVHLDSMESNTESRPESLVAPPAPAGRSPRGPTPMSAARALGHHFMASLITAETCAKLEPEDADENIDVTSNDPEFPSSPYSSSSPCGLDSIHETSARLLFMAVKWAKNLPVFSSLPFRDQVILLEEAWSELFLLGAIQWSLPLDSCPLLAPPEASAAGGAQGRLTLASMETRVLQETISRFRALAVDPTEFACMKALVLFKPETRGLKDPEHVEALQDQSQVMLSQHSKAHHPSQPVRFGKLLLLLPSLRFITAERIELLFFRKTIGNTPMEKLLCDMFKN
The nature of experiment [9]: nonselective effects on VP16 transactivation – cell-based, luminescence, CHO-S, high throughput, counter-screen for NR2E3 agonist project, confirmation (AID 624379;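 active means mean inhibition above a cutoff equal to the average over all tested compounds plus one standard deviation, cut at about 70% in these data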;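 further: 0% = DMSO with VP16-transfected cells and 100% = DMSO with cells lacking VP16; higher means less reporter light so more repression of VP16 activity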). The settings on record: CHO-S GAL4-VP16 luciferase reporter, at 3.98 µM, active compounds read high.
The nature of experiment [10]: reduced OD of T4-infected AddAB+ E. coli – absorbance, E. coli V3065, T4 phage, triplicate, AddAB inhibitor project, confirmation (AID 488942;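 active means mean inhibition above a set limit taken from the earlier primary screen, cut at about 13% in these data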;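 further: higher means less bacterial growth since AddAB block lets phage replicate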). The conditions noted are these: E. coli V3065 expressing H. pylori AddAB, at 11.9 µM, active compounds read high, T4 phage with gene 2 nonsense mutations.
The nature of experiment [11]: reduced OD of phage-infected RecBCD+ V66 E. coli – absorbance, mutant T4 phage, counter-screen for AddAB inhibitor project (AID 488955;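 active means mean inhibition above the mean of solvent-only control wells plus 3 SD, cut at about 4% in these data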;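 further: optical density read after an 18 h incubation at 37 °C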). The settings on record: OD growth, at 11.9 µM, active compounds read high.
Experiment [12] can be described thus: bacterial growth inhibitors – absorbance, counter-screen for AddAB inhibitor project, confirmation (AID 488956; in the data active means inhibition above about 25%). The settings on record: bacterial viability, absorbance (AddAB counterscreen); at 11.9 µM; active compounds read high.
A short description of experiment [13]: reduced OD of V66 E. coli with T4 gene 2 phage – absorbance, RecBCD inhibitor project, confirmation (AID 651982;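 active means mean inhibition over triplicates exceeding the hit threshold derived in the original primary screen, cut at about 11% in these data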). The settings on record: E. coli V66 + T4 2- phage, growth OD; at 11.9 µM; active compounds read high.
A short description of experiment [14]: bacterial growth inhibition – absorbance, high throughput, counter-screen for RecBCD inhibitor project (AID 651983; in the data active means inhibition above about 20%;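 further: E. coli strain V66 grown with compound alone and no phage infection; 0% = bacteria with DMSO vehicle only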). The conditions noted are these: E. coli viability, absorbance (OD) growth; at 11.9 µM; active compounds read high.
A short description of experiment [15]: reduced optical density, T4-challenged addAB+ bacteria – absorbance, E. coli V3065, T4 phage, counter-screen for RecBCD inhibitor project, confirmation (AID 651984;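 active means mean inhibition above the solvent-only control wells' mean plus 3 SD, cut at about 22% in these data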;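 further: higher means less bacterial growth from phage killing when AddAB is blocked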). The settings on record: E. coli expressing H. pylori AddAB + T4 phage, OD growth; at 11.9 µM; active compounds read high; gene 2 mutant T4, recBCD-deleted host.
A short description of experiment [16]: StAR promoter reporter inhibitors, counter-screen for LRH-1 inverse agonist project, cell-based, luminescence, high throughput (AID 651611; in the data active means inhibition above about 28%). The settings on record: StAR promoter luciferase reporter counterscreen, at 3.6 µM, active compounds read high.
Experiment [17] concerns the target Nuclear receptor subfamily 5 group A member 2 (Homo sapiens) (UniProt O00482). Description: NR5A2 activity suppression in reporter cells – cell-based, luminescence, confirmation (AID 651613; in the data active means inhibition above about 42%;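 further: HEK293T cells co-transfected with LRH-1 and StAR promoter luciferase reporter; 0% = vehicle wells and 100% = parental cells lacking receptor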). The conditions noted are these: cell-based LRH-1 luciferase reporter, inverse agonism; at 3.6 µM; active compounds read high.
Experiment [18] deals with Steroidogenic factor 1 (Homo sapiens) (UniProt Q13285). Put plainly: inverse agonism at SF1 nuclear receptor – cell-based, luminescence, high throughput, counter-screen for LRH-1 inverse agonist project (AID 651614; in the data active means inhibition above about 44%;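 further: cells cotransfected with StAR promoter reporter and SF1 expression vector; 0% = vehicle on cells with receptor and 100% = vehicle on cells lacking receptor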). The settings on record: cell-based SF1 luciferase reporter, at 3.6 µM, active compounds read high.
Steroidogenic factor 1 (Homo sapiens), sequence (Q13285 whole entry, looked up, the tested form may be a part): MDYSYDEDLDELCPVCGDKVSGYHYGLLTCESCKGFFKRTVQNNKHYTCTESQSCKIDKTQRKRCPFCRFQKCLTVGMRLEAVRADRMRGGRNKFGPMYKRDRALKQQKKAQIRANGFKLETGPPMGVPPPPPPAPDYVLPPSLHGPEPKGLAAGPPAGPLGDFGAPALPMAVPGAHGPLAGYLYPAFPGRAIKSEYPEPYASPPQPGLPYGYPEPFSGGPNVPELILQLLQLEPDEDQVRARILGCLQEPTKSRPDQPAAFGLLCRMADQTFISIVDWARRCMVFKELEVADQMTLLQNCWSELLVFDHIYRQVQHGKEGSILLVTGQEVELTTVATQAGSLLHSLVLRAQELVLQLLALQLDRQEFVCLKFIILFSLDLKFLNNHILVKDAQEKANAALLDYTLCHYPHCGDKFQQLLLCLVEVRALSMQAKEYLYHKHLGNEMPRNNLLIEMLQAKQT
The nature of experiment [19]: compounds suppressing VP16-driven luciferase signal – cell-based, luminescence, high throughput, counter-screen for LRH-1 inverse agonist project (AID 651615; in the data active means inhibition above about 33%). The settings on record: Gal4-VP16 luciferase reporter cells, at 3.6 µM, active compounds read high.
A short description of experiment [20]: VP16-driven transactivation reporter suppression – cell-based, luminescence, HEK293, counter-screen for COUP-TFII antagonist project (AID 687007; in the data active means inhibition above about 13%). The settings on record: HEK293 Gal4-VP16 luciferase reporter, at 8.5 µM, active compounds read high.
Experiment [21] concerns the target COUP transcription factor 2 (Homo sapiens) (UniProt P24468). Put plainly: retest of COUP-TFII reporter suppressors – cell-based, luciferase reporter, HEK293, triplicate, confirmation (AID 687008;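 active means mean inhibition over three repeats above a set limit taken from the earlier primary screen, cut at about 38% in these data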;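 further: 100% = cells given the luciferase reporter alone without the COUP-TF2 vector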). The settings on record: HEK293 NGFI-A luciferase reporter, luminescence; at 8.5 µM; active compounds read high.
Experiment [22] addresses Protein phosphatase methylesterase 1 (Homo sapiens) (UniProt Q9Y570). Description: human PME-1 methylesterase inhibition confirmation – biochemical, fluorescence polarization, FP-Rh probe, triplicate (AID 2171;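 active means inhibition above the hit cutoff set in the earlier primary screen, cut at about 27% in these data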;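 further: 0% = enzyme with DMSO and 100% = wells lacking PME-1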). The conditions noted are these: recombinant PME-1, FP-Rh probe fluorescence polarization; at 5.9 µM; active compounds read high. (In fluorescence polarisation assays a small probe gives low polarisation when free and higher when bound to something large.)

In experiment [23] the test system is transactivating tegument protein VP16 (Human herpesvirus 1). Description: compounds suppressing VP16-driven luciferase signal – cell-based, luminescence, single concentration, counter-screen for SRC2 inhibitor project (AID 652007; in the data active means inhibition above about 36%). The conditions noted are these: cell-based VP16 transactivation luciferase reporter, at 8.9 µM, active compounds read high.
Experiment [24] deals with Nuclear receptor coactivator 2 (Homo sapiens) (UniProt Q15596). Put plainly: inhibition of GAL4-SRC2 driven luciferase expression – cell-based, luminescence, HEK293, triplicate, confirmation (AID 652008;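 active means mean inhibition above 46.5%, the solvent-only control mean plus 3 SD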;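 further: 0% = DMSO-treated cells and 100% = Gossypol at 36 µM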). The conditions noted are these: HEK293 GAL4-SRC2 luciferase reporter, at 8.9 µM, active compounds read high.
Nuclear receptor coactivator 2 (Homo sapiens), sequence (Q15596 whole entry, looked up, the tested form may be a part): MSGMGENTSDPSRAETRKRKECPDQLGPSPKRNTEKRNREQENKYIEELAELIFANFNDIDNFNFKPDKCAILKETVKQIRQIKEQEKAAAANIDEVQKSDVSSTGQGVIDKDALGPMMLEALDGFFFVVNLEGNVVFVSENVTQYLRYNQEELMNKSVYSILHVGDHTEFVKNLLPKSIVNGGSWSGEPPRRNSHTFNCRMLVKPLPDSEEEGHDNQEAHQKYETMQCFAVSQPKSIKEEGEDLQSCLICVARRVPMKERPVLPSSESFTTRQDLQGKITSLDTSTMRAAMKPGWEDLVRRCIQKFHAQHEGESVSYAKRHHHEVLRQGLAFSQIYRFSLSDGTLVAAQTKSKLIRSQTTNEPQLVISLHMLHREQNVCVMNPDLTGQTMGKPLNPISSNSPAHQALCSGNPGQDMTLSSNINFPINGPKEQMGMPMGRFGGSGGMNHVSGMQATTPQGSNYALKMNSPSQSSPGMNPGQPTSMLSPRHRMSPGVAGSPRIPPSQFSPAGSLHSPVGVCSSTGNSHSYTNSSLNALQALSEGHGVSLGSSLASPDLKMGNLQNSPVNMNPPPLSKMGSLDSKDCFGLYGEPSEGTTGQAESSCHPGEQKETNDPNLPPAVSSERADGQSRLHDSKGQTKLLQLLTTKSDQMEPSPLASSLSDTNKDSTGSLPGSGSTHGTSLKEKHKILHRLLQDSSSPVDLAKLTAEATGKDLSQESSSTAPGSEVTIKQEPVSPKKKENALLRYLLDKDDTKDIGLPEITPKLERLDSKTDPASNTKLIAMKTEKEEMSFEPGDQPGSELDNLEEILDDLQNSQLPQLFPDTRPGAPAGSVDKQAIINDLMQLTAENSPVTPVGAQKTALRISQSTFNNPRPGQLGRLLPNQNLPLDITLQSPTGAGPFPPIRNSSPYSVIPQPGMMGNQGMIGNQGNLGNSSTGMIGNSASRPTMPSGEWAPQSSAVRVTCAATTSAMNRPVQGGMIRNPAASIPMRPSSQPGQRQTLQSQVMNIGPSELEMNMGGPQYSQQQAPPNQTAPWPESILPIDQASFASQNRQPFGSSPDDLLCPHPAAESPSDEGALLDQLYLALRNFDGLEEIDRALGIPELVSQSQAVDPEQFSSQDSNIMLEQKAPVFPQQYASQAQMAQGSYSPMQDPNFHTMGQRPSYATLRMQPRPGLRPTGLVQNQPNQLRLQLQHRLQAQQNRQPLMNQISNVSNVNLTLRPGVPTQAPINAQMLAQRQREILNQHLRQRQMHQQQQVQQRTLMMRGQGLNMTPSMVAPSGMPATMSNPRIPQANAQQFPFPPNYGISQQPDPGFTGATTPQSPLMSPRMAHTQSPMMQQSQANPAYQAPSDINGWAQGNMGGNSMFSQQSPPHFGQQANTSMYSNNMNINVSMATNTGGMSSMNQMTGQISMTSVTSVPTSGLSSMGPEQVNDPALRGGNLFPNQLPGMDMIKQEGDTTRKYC

The inhibition is the drop in the measured response relative to a control, in per cent.

Unmarked numbers belong to inactive results. This is one part of the list. Activity calls are given as the source filed them. Unless noted, no stated cut-off is given here; in the data, active means inhibition above about 23%; inactive means the rest.

Neuropeptide Y receptor type 2 (Homo sapiens), sequence (P49146 whole entry, looked up): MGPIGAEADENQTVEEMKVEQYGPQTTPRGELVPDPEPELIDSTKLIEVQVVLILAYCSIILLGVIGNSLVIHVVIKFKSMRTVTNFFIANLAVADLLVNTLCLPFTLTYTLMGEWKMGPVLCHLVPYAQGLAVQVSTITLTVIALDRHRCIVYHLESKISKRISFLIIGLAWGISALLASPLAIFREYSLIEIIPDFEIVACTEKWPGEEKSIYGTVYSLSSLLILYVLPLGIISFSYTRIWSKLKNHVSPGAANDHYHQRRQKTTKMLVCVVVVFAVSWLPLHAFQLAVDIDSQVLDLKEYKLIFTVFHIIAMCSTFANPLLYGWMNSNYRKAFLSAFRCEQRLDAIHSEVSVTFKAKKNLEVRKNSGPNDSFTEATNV
COUP transcription factor 2 (Homo sapiens), sequence (P24468 whole entry, looked up): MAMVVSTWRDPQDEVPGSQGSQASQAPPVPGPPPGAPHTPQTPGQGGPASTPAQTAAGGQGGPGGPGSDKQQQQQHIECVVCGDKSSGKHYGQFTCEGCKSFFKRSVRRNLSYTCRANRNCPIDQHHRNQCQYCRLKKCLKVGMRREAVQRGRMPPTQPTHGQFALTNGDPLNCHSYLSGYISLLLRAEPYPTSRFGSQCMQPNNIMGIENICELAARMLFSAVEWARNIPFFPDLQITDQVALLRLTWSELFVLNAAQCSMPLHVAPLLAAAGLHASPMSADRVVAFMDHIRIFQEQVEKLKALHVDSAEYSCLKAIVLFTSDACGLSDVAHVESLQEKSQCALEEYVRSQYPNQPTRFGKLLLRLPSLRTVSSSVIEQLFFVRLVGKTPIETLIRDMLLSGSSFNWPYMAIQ
Nuclear receptor subfamily 5 group A member 2 (Homo sapiens), sequence (O00482 whole entry, looked up): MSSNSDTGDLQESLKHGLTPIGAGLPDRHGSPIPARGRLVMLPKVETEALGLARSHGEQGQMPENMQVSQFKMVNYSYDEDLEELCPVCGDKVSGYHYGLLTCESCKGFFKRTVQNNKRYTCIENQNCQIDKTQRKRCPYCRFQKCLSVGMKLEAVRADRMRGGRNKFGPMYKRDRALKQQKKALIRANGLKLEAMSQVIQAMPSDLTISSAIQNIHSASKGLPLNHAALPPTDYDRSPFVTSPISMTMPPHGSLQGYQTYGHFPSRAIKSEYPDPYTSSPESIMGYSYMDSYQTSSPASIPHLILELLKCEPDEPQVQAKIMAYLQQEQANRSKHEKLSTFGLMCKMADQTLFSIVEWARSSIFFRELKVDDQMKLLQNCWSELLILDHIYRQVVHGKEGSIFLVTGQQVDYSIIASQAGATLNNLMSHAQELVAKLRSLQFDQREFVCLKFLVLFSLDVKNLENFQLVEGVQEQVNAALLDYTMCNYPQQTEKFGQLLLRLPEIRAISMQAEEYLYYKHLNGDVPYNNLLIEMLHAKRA
Protein phosphatase methylesterase 1 (Homo sapiens), sequence (Q9Y570 whole entry, looked up): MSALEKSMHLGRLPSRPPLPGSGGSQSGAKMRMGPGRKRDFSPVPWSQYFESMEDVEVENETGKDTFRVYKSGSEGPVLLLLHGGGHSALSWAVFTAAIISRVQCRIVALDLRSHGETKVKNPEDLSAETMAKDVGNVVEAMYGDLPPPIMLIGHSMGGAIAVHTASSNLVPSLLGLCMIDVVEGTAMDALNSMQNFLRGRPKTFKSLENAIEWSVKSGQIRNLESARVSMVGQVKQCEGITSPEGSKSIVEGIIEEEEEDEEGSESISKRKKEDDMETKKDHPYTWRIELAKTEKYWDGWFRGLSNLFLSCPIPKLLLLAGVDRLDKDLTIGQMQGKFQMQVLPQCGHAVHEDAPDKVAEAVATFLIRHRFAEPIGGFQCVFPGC

On to `CN(Cc1ccccc1)C(=O)CCNC(=O)Cn1cnc2ccccc2c1=O`, for which the activation in [1] was 11.1%; in experiment [2], 33.4%; in experiment [3], 11.4%; in experiment [5] it was 18.3% (active). In addition, in experiment [4], the inhibition was 11.2%.

With `CCNC(=O)CCc1nc(-c2ccc(C(C)(C)C)cc2)no1`, the inhibition in [6] is 56%; in [7], -2.69%; in experiment [8], 73.5% (active); in experiment [9] it was 77.8% (active).

For the molecule `COc1cccc(/C=N/Nc2ncc(C(F)(F)F)cc2Cl)c1O`, the inhibition in experiment [6] was 99.8% (active); in experiment [7], 0.75%; in [10] it was 12.9% (active); in experiment [11], 16.2% (active); in experiment [12] it was 16.3%; in experiment [8] it was 83% (active). Also, the inhibition in experiment [9] was 75.5% (active); in experiment [13], 7.89%; in experiment [14], 9.3%; in experiment [15], 12.8%.

As to `COc1ccccc1N1CCN(C(=O)c2cc(=O)c3cc(C)cc(C)c3o2)CC1`, the results for the inhibition in experiment [6] and in experiment [7] were 87.3% (active) and 58.2% (active), respectively.

With `Cn1nccc1C(=O)NC1CCCc2c1cnn2-c1ccc(F)cc1F` (stereo not drawn), the inhibition in experiment [6] was 24.7%; in experiment [7] it was 13.8%; in experiment [8], 96.4% (active); in [9] it was 86.3% (active); in experiment [16], 20.2%; in experiment [17], 62.8% (active). Moreover, the inhibition in experiment [18] was 67.1% (active); in experiment [19], 57.1% (active); in [20], -3.41%; in experiment [21], 62.2% (active).

Consider `O=c1cc(-c2ccccc2)[nH]c2cc(F)ccc12`, for which the results for the inhibition in experiment [6] and in experiment [7] were 77.9% (active) and 59.3% (active), respectively.

For `Cc1ccc2[nH]c(=O)c(CN(CCCN(C)C)C(=O)Nc3cccc(Cl)c3)cc2c1`, the inhibition was -15.6% in experiment [6] and 6.49% in [7].

`COc1ccc(C(=O)Nc2ccccc2C(=O)N/N=C/c2ccc(O)c(OC)c2)cc1`: the inhibition in [6] was 111% (active); in [7] it was 4.51%; in [22], 28.2% (active); in experiment [8], 42.1%; in experiment [9] it was -33%; in experiment [16], 19%. Moreover, the inhibition in experiment [17] was -69.7%; in experiment [18], 11.7%; in experiment [19], -41.2%; in experiment [23], 64.8% (active); in experiment [24] it was 59.3% (active); in experiment [20], 7.03%. Besides, the inhibition in experiment [21] was 75.2% (active).

As to `Cc1ccc(CCNC(=O)C2CCN(S(=O)(=O)N3CCCC3)CC2)cc1`, the activation in [1] is -1.21%; in experiment [2] it was -6.28%; in [3] it was -10.2%; in experiment [5], -8.83%. Besides, the inhibition in experiment [4] was -4.94%.

(Values after PubChem BioAssay.)
